# Reference: PubChem BioAssay (Tox21)
# “And” between values parts separate entries of the source, which are not always exact repeats. Equal values may be shown once. Inconclusive results are not listed. Entries that show only a call come without a potency. The source made the active and inactive calls. Unless noted, calls follow the shape of the full dose curve.
# Assays:
# [1] = Nuclear factor erythroid 2-related factor 2/antioxidant responsive element (Nrf2/ARE) small molecule agonists: qHTS cell viability counter screen in human keratinocytes (AID 1919968; active = well fitted curve in the direction sought with a large enough effect in the repeat runs; an effect the other way counts as inactive or inconclusive; also: nearly all actives have a fitted effect of over 55% in size)
# How it was run: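 Seed 1,500 KeratinoSens cells per well, then incubate 5 h at 37 C/5% CO2. Add compounds in DMSO and incubate 23 h. Add CellTiter-Fluor, wait 1 h and read fluorescence.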
# [2] = Nuclear factor erythroid 2-related factor 2/antioxidant responsive element (Nrf2/ARE) small molecule agonists: luciferase reporter gene qHTS assay in human keratinocytes (AID 1919969); also: nearly all actives have a fitted effect of over 35% in size; also: potency is read from the fitted curve at half-maximal effect
# [3] = target: Gonadotropin-releasing hormone receptor (Homo sapiens) (UniProt P30968); assay: Human gonadotropin-releasing hormone receptor (GnRHR) small molecule agonists, calcium flux assay in GnRHR-HEK293 cells (AID 1920063); also: nearly all actives have a fitted effect of over 35% in size
# Chain of Gonadotropin-releasing hormone receptor (Homo sapiens) (P30968 whole entry, looked up): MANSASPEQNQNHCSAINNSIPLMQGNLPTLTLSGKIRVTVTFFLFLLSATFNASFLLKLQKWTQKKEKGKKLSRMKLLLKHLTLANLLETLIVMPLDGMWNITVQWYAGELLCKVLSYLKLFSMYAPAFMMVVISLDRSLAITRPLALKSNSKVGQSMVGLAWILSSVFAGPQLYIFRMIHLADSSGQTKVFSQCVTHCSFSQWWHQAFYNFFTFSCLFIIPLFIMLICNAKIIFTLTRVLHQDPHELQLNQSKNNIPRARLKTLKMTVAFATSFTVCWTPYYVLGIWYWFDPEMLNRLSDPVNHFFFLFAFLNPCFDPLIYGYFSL
# How it was run: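 Cells: HEK293 stably expressing human GnRHR. Steps: overnight (18 h) culture, 1 h calcium dye loading at 37 C, compound addition, kinetic fluorescence read at 480/540 nm. Each compound tested at 15 concentrations in triplicate.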
# [4] = target: KiSS-1 receptor (Homo sapiens) (UniProt Q969F8); assay: Human kisspeptin (KISS1R) small molecule agonists, calcium flux assay in KISS1R-HEK293 cells (AID 1920064; active = well fitted curve in the direction sought with a large enough effect in the repeat runs; an effect the other way counts as inactive or inconclusive)
# Chain of KiSS-1 receptor (Homo sapiens) (Q969F8 whole entry, looked up): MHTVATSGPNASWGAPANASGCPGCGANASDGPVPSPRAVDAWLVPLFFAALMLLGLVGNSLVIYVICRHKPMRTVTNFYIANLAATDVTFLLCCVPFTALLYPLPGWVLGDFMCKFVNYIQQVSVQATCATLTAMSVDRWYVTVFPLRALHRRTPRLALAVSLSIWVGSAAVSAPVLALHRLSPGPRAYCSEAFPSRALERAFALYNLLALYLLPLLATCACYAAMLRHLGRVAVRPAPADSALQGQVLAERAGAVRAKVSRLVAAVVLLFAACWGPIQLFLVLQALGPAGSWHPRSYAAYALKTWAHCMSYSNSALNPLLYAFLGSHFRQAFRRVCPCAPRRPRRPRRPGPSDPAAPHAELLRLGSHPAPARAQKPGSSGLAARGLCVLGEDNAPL
# How it was run: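 Cells plated and incubated 18 h; dye added, 1 h at 37 C; compounds in DMSO pinned in; signal read at 480/540 nm every second for 3 min. Each compound tested at 15 concentrations in triplicate.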
# [5] = G protein-coupled receptor (GPCR) small molecule agonists, calcium flux assay: HEK293 wild type cell line counter screen (AID 1920065)
# How it was run: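 Counter-screen of the Tox21 10K library for non-specific calcium release: dye-loaded cells received compounds in DMSO and were monitored by kinetic fluorescence (480/540 nm, 3 min). Fifteen concentrations, run in triplicate.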
# [6] = p53 small molecule agonists, cell-based qHTS assay with human liver microsomes (AID 1963577)
# How it was run: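 p53RE-bla reporter cells were pre-incubated 5 h at 37 C, then treated with compounds plus human liver microsomes (0.5 mg/mL final) and NADPH (0.5 mg/mL final) for 16 h at 37 C. Beta-lactamase activity was read by LiveBLAzer fluorescence after 2 h at room temperature.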
# [7] = p53 small molecule agonists, cell-based qHTS assay with rat liver microsomes (AID 1963578)
# How it was run: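 p53RE-bla cells were exposed to compounds together with rat liver microsomes (0.5 mg/mL final) and NADPH (0.5 mg/mL final) for 16 h at 37 C, then read by LiveBLAzer beta-lactamase fluorescence after 2 h at room temperature.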
# [8] = p53 small molecule agonists, cell-based qHTS assay with human liver microsomes: qHTS cell viability counter screen (AID 1963579); also: nearly all actives have a fitted effect of over 45% in size
# How it was run: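 p53RE-bla cells (4,000/well) were pre-incubated 5 h at 37 C, then given compounds in DMSO plus human liver microsomes (0.5 mg/mL final) and NADPH (0.5 mg/mL final) for 16 h at 37 C. Viability was read by CellTiter-Glo luminescence.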
# [9] = p53 small molecule agonists, cell-based qHTS assay with rat liver microsomes: qHTS cell viability counter screen (AID 1963580); also: nearly all actives have a fitted effect of over 45% in size
# How it was run: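 Viability is assessed in parallel with the p53 reporter read: HCT-116 p53RE-bla cells receive compounds plus rat microsomes and NADPH (0.5 mg/mL final apiece), incubate 16 h at 37 C, and then CellTiter-Glo luminescence is recorded.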
# [10] = p53 small molecule agonists, cell-based qHTS assay: qHTS cell viability counter screen (AID 1963581); also: nearly all actives have a fitted effect of over 45% in size
# How it was run: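 Cells: HCT-116 with p53 response element-driven beta-lactamase. Treatment: 16 h, 37 C, compounds in DMSO. Read: CellTiter-Glo luminescence after 30 min RT.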
# [11] = p53 small molecule agonists, cell-based qHTS assay (AID 1963582; active = well fitted activation curve with a large enough effect in the signal ratio in the repeat runs, not every such curve was filed as active; the % refers to the signal ratio)
# How it was run: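 Quantitative HTS in p53RE-bla cells: after a 5 h settling period, compounds delivered in DMSO were left on cells for 16 h at 37 C, and reporter induction was measured as fluorescence following 2 h substrate loading.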
# [12] = target: 5-hydroxytryptamine receptor 2A (Homo sapiens) (UniProt P28223); assay: 5-hydroxytryptamine receptor 2A (HTR2A) small molecule antagonists, cell-based qHTS assay (AID 1963586); also: nearly all actives have a fitted effect of over 45% in size
# Chain of 5-hydroxytryptamine receptor 2A (Homo sapiens) (P28223 whole entry, looked up): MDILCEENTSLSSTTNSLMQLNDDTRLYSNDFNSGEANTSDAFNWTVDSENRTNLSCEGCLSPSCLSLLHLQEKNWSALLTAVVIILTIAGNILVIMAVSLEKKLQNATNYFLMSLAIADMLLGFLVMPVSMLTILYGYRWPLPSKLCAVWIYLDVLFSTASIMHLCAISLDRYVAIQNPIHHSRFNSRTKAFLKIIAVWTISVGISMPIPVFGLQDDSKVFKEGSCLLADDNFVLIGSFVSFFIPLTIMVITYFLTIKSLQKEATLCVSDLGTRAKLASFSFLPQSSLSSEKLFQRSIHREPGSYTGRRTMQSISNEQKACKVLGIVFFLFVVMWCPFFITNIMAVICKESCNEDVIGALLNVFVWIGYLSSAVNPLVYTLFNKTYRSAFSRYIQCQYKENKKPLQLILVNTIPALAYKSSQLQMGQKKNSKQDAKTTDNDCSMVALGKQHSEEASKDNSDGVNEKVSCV
# How it was run: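 Antagonist-mode intracellular calcium assay: DOI (4 nM) added after 5 min compound pre-incubation at room temperature to dye-loaded HTR2A-CHO cells. Fluorescence followed for 3 min, sampled every second.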
# [13] = target: 5-hydroxytryptamine receptor 2A (Homo sapiens) (UniProt P28223); assay: 5-hydroxytryptamine receptor 2A (HTR2A) small molecule agonists, cell-based qHTS assay (AID 1963587); also: nearly all actives have a fitted effect of over 30% in size
# How it was run: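 CHO cells stably expressing human HTR2A, plated 18 h, loaded with calcium dye 1 h at 37 C. Agonist mode: compounds added and intracellular calcium fluorescence recorded kinetically for 2 min at 1 sec intervals.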
# [14] = target: Muscarinic acetylcholine receptor M1 (Homo sapiens) (UniProt P11229); assay: Cholinergic receptor muscarinic 1 (CHRM1) small molecule antagonists, cell-based qHTS assay (AID 1963588); also: nearly all actives have a fitted effect of over 40% in size; also: potency is read from the fitted curve at half-maximal effect
# Chain of Muscarinic acetylcholine receptor M1 (Homo sapiens) (P11229 whole entry, looked up): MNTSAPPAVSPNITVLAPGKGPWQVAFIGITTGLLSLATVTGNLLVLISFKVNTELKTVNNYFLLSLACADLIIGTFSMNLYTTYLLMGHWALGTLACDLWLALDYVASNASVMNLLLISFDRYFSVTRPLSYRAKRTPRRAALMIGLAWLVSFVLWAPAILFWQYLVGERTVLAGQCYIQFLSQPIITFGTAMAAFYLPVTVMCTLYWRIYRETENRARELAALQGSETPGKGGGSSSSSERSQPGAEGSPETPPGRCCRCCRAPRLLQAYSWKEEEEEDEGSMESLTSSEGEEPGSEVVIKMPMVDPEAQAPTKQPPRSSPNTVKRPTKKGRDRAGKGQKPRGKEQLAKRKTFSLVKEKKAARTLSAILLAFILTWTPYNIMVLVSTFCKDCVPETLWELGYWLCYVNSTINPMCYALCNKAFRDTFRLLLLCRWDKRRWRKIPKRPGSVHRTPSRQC
# How it was run: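 CHRM1-CHO calcium-flux assay, antagonist mode. Cells were seeded 18 h, dye-loaded 1 h at 37 C and given compound for 5 min at RT, then acetylcholine was added at 50nM. FDSS fluorescence was read 3 min; 15 concentrations, three runs.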
# [15] = target: Muscarinic acetylcholine receptor M1 (Homo sapiens) (UniProt P11229); assay: Cholinergic receptor muscarinic 1 (CHRM1) small molecule agonists, cell-based qHTS assay (AID 1963589); also: nearly all actives have a fitted effect of over 35% in size
# How it was run: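 Agonist-mode qHTS in CHO cells stably carrying human muscarinic M1. Intracellular calcium is tracked by fluorescence every second after compound transfer; each compound runs at 15 concentrations in three independent runs.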
# [16] = cAMP Responsive Elements (CRE) small molecule agonists, cell-based qHTS assay (AID 1963590)
# How it was run: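 Agonist mode qHTS in CRE-bla HEK 293T cells: compounds dosed from DMSO for 3 h at 37 C/5% CO2, followed by LiveBLAzer B/G FRET substrate for 2 h at room temperature.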
# [17] = cAMP Responsive Elements (CRE) small molecule antagonists, cell-based qHTS assay (AID 1963591; active = well fitted inhibition curve with a large enough effect in the signal ratio in the repeat runs, not every such curve was filed as active; the % refers to the signal ratio)
# How it was run: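 Antagonist mode: test compounds are co-incubated with the adenylyl cyclase activator NKH477 (0.25 uM final) on CRE-bla HEK293T cells for 3 h at 37 °C, followed by LiveBLAzer substrate loading.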
# [18] = target: Beta-2 adrenergic receptor (Homo sapiens) (UniProt P07550); assay: Adrenergic beta2 receptor (ADRB2) small molecule antagonists, cell-based qHTS assay (AID 1963592); also: series mostly up to about 92 µM; nearly all actives have a fitted effect of over 50% in size
# Chain of Beta-2 adrenergic receptor (Homo sapiens) (P07550 whole entry, looked up): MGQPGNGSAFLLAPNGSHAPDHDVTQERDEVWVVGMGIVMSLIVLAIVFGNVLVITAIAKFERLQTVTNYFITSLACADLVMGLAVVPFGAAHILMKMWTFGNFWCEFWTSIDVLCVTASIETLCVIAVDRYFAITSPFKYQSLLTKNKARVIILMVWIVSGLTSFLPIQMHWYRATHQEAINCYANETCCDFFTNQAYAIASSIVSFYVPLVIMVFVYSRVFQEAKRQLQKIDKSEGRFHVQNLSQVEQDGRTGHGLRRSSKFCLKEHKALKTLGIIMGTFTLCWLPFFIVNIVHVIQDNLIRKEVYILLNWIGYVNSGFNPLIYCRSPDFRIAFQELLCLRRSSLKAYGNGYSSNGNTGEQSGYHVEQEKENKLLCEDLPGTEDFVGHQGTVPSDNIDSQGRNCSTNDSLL
# How it was run: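 Cells (CHO, stable ADRB2 overexpression) incubated 18-20hr at 37C; compounds added from DMSO; agonist mix (1nM isoproterenol, 100uM IBMX, 25uM Ro-20-1724) added; 0.5hr RT; d2-cAMP and anti-cAMP-cryptate added; 1hr RT; 665/615 nm read.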
# [19] = target: D(2) dopamine receptor (Homo sapiens) (UniProt P14416); assay: Dopamine D2 receptor (DRD2) small molecule agonists, cell-based qHTS assay (AID 1963594); also: nearly all actives have a fitted effect of over 35% in size
# Chain of D(2) dopamine receptor (Homo sapiens) (P14416 whole entry, looked up): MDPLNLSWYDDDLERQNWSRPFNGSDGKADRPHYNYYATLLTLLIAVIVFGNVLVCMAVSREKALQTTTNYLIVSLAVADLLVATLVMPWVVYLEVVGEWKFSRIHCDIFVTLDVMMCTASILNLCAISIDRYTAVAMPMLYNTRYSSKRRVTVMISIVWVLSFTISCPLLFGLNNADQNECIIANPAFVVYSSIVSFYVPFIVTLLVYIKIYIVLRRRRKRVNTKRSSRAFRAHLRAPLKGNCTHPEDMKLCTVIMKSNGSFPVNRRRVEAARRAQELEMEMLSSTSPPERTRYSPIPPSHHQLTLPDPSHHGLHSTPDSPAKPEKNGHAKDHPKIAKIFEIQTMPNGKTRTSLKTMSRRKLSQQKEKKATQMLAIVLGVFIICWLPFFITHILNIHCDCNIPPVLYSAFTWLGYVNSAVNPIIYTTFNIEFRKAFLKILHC
# How it was run: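 HEK293 cells stably expressing human DRD2, pre-treated with PDE inhibitor Ro20-1724 (0.1 mM final) and compound 10 min at room temperature, then stimulated with NKH477 (200nM […]) for 30 min. cAMP read by HTRF (665/620 nm).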
# [20] = target: D(2) dopamine receptor (Homo sapiens) (UniProt P14416); assay: Dopamine D2 receptor (DRD2) small molecule antagonists, cell-based qHTS assay (AID 1963595; active = well fitted inhibition curve with a large enough effect in the signal ratio in the repeat runs, with a control signal flat; the % refers to the signal ratio)
# How it was run: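 DRD2-HEK293; 0.1 mM Ro20-1724; cpd 10 min RT; NKH477 200 nM + quinpirole 12 nM, 30 min RT; HTRF cAMP (cAMP-d2/anti-cAMP cryptate), 665/620 nm ratio after 1 h.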
SMILES,Potency [1],Potency [2],Potency [3],Potency [4],Potency [5],Potency [6],Potency [7],Potency [8],Potency [9],Potency [10],Potency [11],Potency [12],Potency [13],Potency [14],Potency [15],Potency [16],Potency [17],Potency [18],Potency [19],Potency [20]
COC(C)(C)C,inactive,inactive,inactive,inactive,inactive,inactive,inactive,inactive,inactive,inactive,inactive,inactive,inactive,inactive,inactive,inactive,inactive,inactive,inactive,inactive
O=c1c2ccccc2c(=O)c2c1cc(Cl)c1[nH]c3c([nH]c12)c(Cl)cc1c(=O)c2ccccc2c(=O)c13,inactive,inactive,inactive,inactive,inactive,inactive,inactive,inactive,inactive,inactive,inactive,inactive,inactive,inactive,inactive,inactive,inactive,inactive,inactive,inactive
CC(=O)CC(c1ccc(Cl)cc1)c1c(O)c2ccccc2oc1=O (stereo not given),inactive,inactive,inactive,inactive,inactive,inactive,inactive,inactive,inactive,inactive,inactive,inactive,inactive,inactive,inactive,inactive,inactive,inactive,inactive,inactive
Cc1ccc(N=C=O)cc1N=C=O,inactive,62.7 µM (active) and 48.6 µM (active),inactive,inactive,inactive,inactive,inactive,inactive,inactive,inactive,inactive,inactive,inactive,inactive,inactive,inactive,inactive,inactive,inactive,inactive
O=S(=O)(c1ccccc1)c1ccccc1,inactive,inactive,inactive,inactive,inactive,inactive,inactive,inactive,inactive,inactive,inactive,inactive,inactive,inactive,inactive,inactive,inactive,inactive,–,inactive
CCC(Br)(CC)C(=O)NC(N)=O,inactive,inactive,inactive,inactive,inactive,inactive,inactive,inactive,inactive,inactive,inactive,inactive,inactive,inactive,inactive,inactive,inactive,inactive,–,inactive
CC1(C)C(C=C(Cl)Cl)C1C(=O)OC(C#N)c1ccc(F)c(Oc2ccccc2)c1 (stereo not given),inactive,inactive,inactive,inactive,inactive,inactive,inactive,inactive,inactive,inactive,inactive,inactive,inactive,inactive,inactive,inactive,inactive,inactive,inactive,–
Nc1ccc(Oc2ccc(N)cc2)cc1,inactive,inactive,inactive,inactive,inactive,inactive,inactive,inactive,inactive,inactive,inactive,inactive,inactive,inactive,inactive,inactive,inactive,inactive,inactive,inactive
CC(=NC#N)N(C)Cc1ccc(Cl)nc1,inactive,inactive,inactive,inactive,inactive,inactive,inactive,inactive,inactive,inactive,inactive,inactive,inactive,inactive,inactive,inactive,inactive,inactive,inactive,inactive
OCCCl,inactive,inactive,inactive,inactive,inactive,inactive,inactive,inactive,inactive,inactive,inactive,inactive,inactive,inactive,inactive,inactive,inactive,inactive,–,inactive
C1CCC(NC2CCCCC2)CC1,inactive,inactive,inactive,inactive,inactive,inactive,inactive,inactive,inactive,inactive,inactive,inactive,inactive,inactive,inactive,inactive,inactive,inactive,inactive,inactive
CCCCCBr,inactive,inactive,inactive,inactive,inactive,inactive,inactive,inactive,inactive,inactive,inactive,inactive,inactive,inactive,inactive,inactive,inactive,inactive,inactive,inactive
CC(C)C(=O)OCC(C)(C)C(OC(=O)C(C)C)C(C)C (stereo not given),inactive,inactive,inactive,inactive,inactive,inactive,inactive,inactive,inactive,inactive,inactive,inactive,inactive,inactive,inactive,inactive,inactive,inactive,–,inactive
O=C(O)C(F)(F)C(F)(F)C(F)(F)C(F)(F)C(F)(F)C(F)(F)C(F)(F)C(F)(F)F,inactive,inactive,inactive,inactive,inactive,inactive,inactive,inactive,inactive,inactive,inactive,inactive,inactive,4.21 µM (active),inactive,inactive,inactive,inactive,inactive,inactive
O=[N+]([O-])O[C@H]1CO[C@H]2[C@@H]1OC[C@H]2O[N+](=O)[O-],inactive,inactive,inactive,inactive,inactive,inactive,inactive,inactive,inactive,inactive,inactive,inactive,inactive,inactive,inactive,inactive,inactive,inactive,inactive,inactive
